Rows were chosen to be rich in hits. Some 19% of all compounds tested hit in one or more screens of this group.
TDP1 cell noCPT = qHTS for Inhibitors of human tyrosyl-DNA phosphodiesterase 1 (TDP1): qHTS in cells in absence of CPT; DT40 Tdp1-/- hTDP1 cells, no CPT, ATP luminescence, 48 h; Potency, µM (series often up to 46.2 µM), inactives show top-dose activity change, negative = growth inhibition, actives largely listed as inhibitors; 15% of 420,000 active; AID 686978, 2013; further: potency means the concentration at half of the fitted maximal effect; nearly all actives have a fitted effect of over 55% in size
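A cellular qHTS used chicken DT40 cells lacking endogenous Tdp1 but carrying stably transfected human TDP1. Compounds were applied without camptothecin, and cell growth kinetics were judged by ATP-dependent luminescence after ≥48 hr.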
ELG1 DNA repair = inhibitors of ELG1-dependent DNA repair in HEK293T cells; 2.3% of 330,000 active; HEK293T ELG1-luciferase reporter, luminescence, 16 h; DNA damage induced by 5-fluorouridine; Potency, µM (titrated, usually from 46.1 µM), without a hit: at the highest dose activity change, negative = inhibition, hits mostly inhibitors; further: potency means the concentration at half of the fitted maximal effect; nearly all actives have a fitted effect of over 55% in size
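5-Fluorouridine DNA damage + compound/DMSO, 2,000 cells/well, 16 h, 37 °C/5% CO2. ONE-Glo, 30 min RT, luminescence. Readout = decrease in reporter signal.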
HT1080-NT tox = kills 2HG-producing HT-1080-NT fibrosarcoma cells. HT-1080-NT fibrosarcoma viability, CellTiter-Glo ATP luminescence, 48 h. Potency, µM (top dose mostly 46.1 µM), for inactives: at the highest dose activity, negative = less viability, hits mostly cytotoxic. 1.6% of 360,000 active. AID 686970;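 further: NT is the 2HG producing partner of a matched IDH1 knockdown line; potency means the concentration at half of the fitted maximal effect; 0% = DMSO-treated cells and -100% = media-only wells without cells; nearly all actives have a fitted effect of over 55% in size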
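Toxicity toward the 2HG-producing NT line was scored as %Activity, normalised to DMSO and no-cell wells, from CellTiter-Glo luminescence after 48 hours' treatment.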
HT1080 IDH1KD tx = HT-1080 IDH1 knockdown cell toxicity (counter line) | HT-1080 IDH1 knockdown viability, ATP luminescence, 48 h | Potency, µM (doses to about 46.1 µM), without a hit: at the top dose activity, negative = toxicity, usual class: cytotoxic | 2% of 360,000 active;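 further: potency means the concentration at half of the fitted maximal effect; 0% = DMSO wells and -100% = cell-free medium wells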
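Luminescent ATP read-out (CellTiter-Glo, 10 min at room temperature) after 48 h compound exposure at 37 °C gave viability of IDH1-knockdown HT-1080 cells. Activity was normalised to DMSO and cell-free wells, then fitted as concentration-response curves.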
IL-1B inflam inh = blocks inflammasome-driven IL-1 beta release; THP-1 LPS/ATP IL-1B secretion, AlphaLISA, 16 h; stronger effect = lower value; activity change, % at 57.5 µM; 4.7% of 360,000 active; in the data active means activity change below about -50%; inconclusive means mostly about -30% to -49%
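THP-1 cells pretreated 1 hr with compounds (up to 57.5 uM final), then stimulated with LPS (250 ng/mL final) plus ATP (1.25 mM final); secreted IL-1B measured by AlphaLISA after 16 hr, decreased signal indicating inhibition.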
TDP1 cell CPT = growth inhibition of DT40 Tdp1-/-;hTDP1 cells with camptothecin (screen for TDP1 inhibitors); chicken DT40 Tdp1-/-;hTDP1 cells + 20 nM CPT, ATP luminescence, 48 h; Potency, µM (doses to about 46.2 µM), without a hit: at the top dose activity change, negative = growth inhibition, hits mostly inhibitors; 12% of 420,000 active; further: potency means the concentration at half of the fitted maximal effect; nearly all actives have a fitted effect of over 55% in size
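Cell growth measured by CellTiter-Glo luminescence after a minimum 48 h, 37 C compound exposure with 20 nM CPT in Tdp1-knockout DT40 cells stably expressing hTDP1, seeded 400/well; qHTS titration format.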
* hit, by the source's call; ? = inconclusive; / = no result shown; [ ] = remark or other dose. Unless noted, the call rests on the fitted dose curve; in most records, active means well fitted curve in the direction sought with a large enough effect; inconclusive means small, poorly fitted or top-dose-only effect, or another doubt; inactive means no such curve, though single readings can be large; an effect the other way counts as inactive or inconclusive. Unless noted, on the % scale 0 is the no-effect control and ±100 the full control effect.

SMILES | TDP1 cell noCPT | ELG1 DNA repair | HT1080-NT tox | HT1080 IDH1KD tx | IL-1B inflam inh | TDP1 cell CPT
CCOC(=O)c1c(-c2ccc(C)o2)csc1NC(=S)NC(=O)c1ccccc1Br | ? | ? | ? | ? | -0.5 | 16.4µM*
O=[N+]([O-])c1ccccc1C(=Nc1ccccc1)c1c(O)cc(O)cc1O | 18.4µM* | / | -1.5% | 0.6% | 0.0 | ?
Cn1cnc(C(=O)NCc2ccccc2)c1C(=O)NCc1ccccc1 | ? | 5.4% | -2.9% | -8.4% | -2.3 | -12.8%
Cc1ccc(S(=O)(=O)c2nc(-c3ccco3)oc2N2CCC(C)CC2)cc1 | ? | ? | -2.3% | -4.8% | -74.2* | ?
CCOC(=O)C1CCCN(C2=NC(=O)/C(=C/c3ccc(OC)c(OC)c3)S2)C1 (stereo unspecified) | 9.2µM* | -8.2% | 8.1% | -2.1% | 17.2 | ?
CCOc1ccc2nc(NC(=O)c3ccc(S(=O)(=O)N4CCOCC4)cc3)sc2c1 | ? | -28.0% | -6.7% | -17.9% | 0.0 | 0.0%
COc1ccc2c(C=Nc3c(C)n(C)n(-c4ccccc4)c3=O)c(O)n(Cc3ccco3)c(=O)c2c1 | ? | ? | 13.1% | 6.3% | -17.3 | 18.4µM*
CC(=O)N1CCN(Cc2nc3cc(NC(=O)c4ccc(Cl)cc4)ccc3n2C)CC1 | -14.9% | 20.6µM* | ? | -5.4% | 14.6 | -10.5%
Cc1cc(C)cc(Nc2cc(C(=O)NCCCN(Cc3ccccc3)C(C)C)c3ccccc3n2)c1 | 3.26µM* | / | / | / | / | 3.26µM*
COc1ccccc1C1C(C(=O)c2ccco2)=C(O)C(=O)N1c1cc(C)on1 (stereo unspecified) | ? | ? | -4.6% | -8.4% | 7.7 | ?
CCc1nc2ccc(C(=O)Nc3cc(-c4ccccc4)ccc3OC)cn2c1N(C=O)CCC(C)C | 14.6µM* | / | -29.8% | ? | -59.8* | 16.4µM*
COc1cc(S(=O)(=O)N2CCOCC2)cc(C(=O)c2nccn2C)c1OC | -2.2% | 0.0% | 8.1% | 7.7%[9.24 µM] | 14.5 | -2.8%
COc1cccc(CNC(=O)C2CCC(CNS(=O)(=O)c3ccc4c(c3)CCCC(=O)N4)CC2)c1 (stereo unspecified) | -22.2% | / | / | / | / | -24.9%
Cc1cccc2cc(/C=N/NC(=O)c3ccccc3O)c(Cl)nc12 | ? | 23.1µM* | -0.1% | -20.9% | 10.7 | 18.4µM*
CCCCNc1nc2c(c(=O)n(C)c(=O)n2C)n1CCC | ? | -5.4% | -16.8% | 5.4% | 10.1 | ?
COc1ccc(NC(=O)NC(C)C2CC3CCC2C3)cc1 (stereo unspecified) | -16.0% | 3.9% | 13.7% | -10.3% | -80.4* | 10.9%
COc1ccc(OC)c(CN2CCC3(CCC(CNC(=O)c4ccco4)O3)CC2)c1 (stereo unspecified) | -21.0% | / | / | / | / | 22.4%[9.04 µM]
CCCc1nc2nc(C)c(NS(=O)(=O)c3ccc(CC(C)C)cc3)c(=O)n2[nH]1 | -11.4% | 8.0% | -4.8% | -12.5% | -5.6 | 1.5%
COc1cc(CNCc2ccc(OC)c(OC)c2OC)cc(OC)c1 | 20.6µM* | -14.6% | -0.2% | ? | ? | 18.4µM*
O=C(NC1CCCC1)C(C1CC1)n1c(-c2cc3ccccc3[nH]2)nc2ccccc21 (stereo unspecified) | ? | / | -17.9% | ? | 55.6 | ?
CCOC(=O)N1CCN(S(=O)(=O)c2ccc(Cl)cc2)CC1 | 3.4% | 1.5% | 10.9% | 5.6% | 14.6 | 0.5%
Cc1cc(C)n2nc(C)c(-c3ccccc3)c2n1 | ? | / | -0.2% | -0.1% | 0.0 | -21.6%

Compound activity (PubChem)
